Compound activity as filed in PubChem.
ANO1 activ: activates or potentiates the mouse TMEM16A chloride channel. Q8BHY3. HEK293 TMEM16A/YFP-H148Q/I152L, iodide quench fluorescence; stronger effect = lower value. B-score at 10 µM. 340,000 compounds, 0.3% hits. AID 623877;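 active = fluorescence-ratio B-score plate-corrected deviation score at least 3 library SD below zero, with starting fluorescence score within 5 deviations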;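 note: channel opened by trigger with iodide after compound preincubation; score built on the fluorescence ratio of max minus min over baseline; more negative score means more quench and so TMEM16A activation or potentiation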
ANO1 block: mouse TMEM16A channel inhibition, primary screen. Q8BHY3. HEK293 TMEM16A/YFP iodide influx fluorescence, ionomycin. normalized B-score (activity score, 25-100; higher = stronger inhibition) at 10 µM. 310,000 compounds, 1.2% hits. AID 588511;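 active = ratio plate-corrected score three or more library SD toward inhibition, starting fluorescence score within five deviations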;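 note: score derived from kinetic fluorescence span divided by baseline fluorescence per well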
CHT block: human CHT choline transport inhibition; Q9GZV3; CHT-expressing cells, membrane potential dye, choline response; stronger effect = lower value; B-score at 10 µM; 310,000 compounds, 0.86% hits; AID 488975;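 active = B-score over 3 SD under the library average, and starting fluorescence ratio not unusually high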;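 note: choline stimulus applied at its EC90 after an EC20 pre-addition; B-score computed on integrated fluorescence ratio after choline addition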
CHT allo act: human CHT allosteric activation | Q9GZV3 | CHT-expressing cells, membrane potential dye, choline EC20; stronger effect = higher value; LV-AA mutant CHT in HEK293 cells | B-score at 10 µM | 310,000 compounds, 0.49% hits;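 active = initial fluorescence not abnormally high and integrated response B-score, plate-corrected, over 3 SD above library mean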
CHT block conf: human CHT inhibition, confirmatory screen. CHT activity remaining % of control (stronger effect = lower value), % at 10 µM. 2,400 compounds, 70% hits. CHT-expressing cells, choline membrane potential dye; LV-to-AA substituted CHT, HEK293 cells. shares compounds with CHT block;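 active = choline transporter activity left, mean of duplicates at 10 µM, below buffer-only control mean minus 3 SD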;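 note: depolarization triggered by choline at its EC90 following an EC20 pre-addition; 0% = hemicholinium-3 full block and 100% = buffer-only control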
HEK293 MPD ctr: counter-screen for CHT inhibitors: effect in parental HEK293 cells | membrane potential dye, choline response; active = decrease or increase beyond buffer ±3SD | membrane potential ratio readout (active if shifted either direction beyond buffer ±3SD; no single direction) at 10 µM | 2,400 compounds, 4% hits | shares compounds with CHT block;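 note: parental cells lack the transporter so any hit is non-specific; ratio is peak minus trough fluorescence over baseline after EC90 choline challenge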
* = called active by the depositor; i = inactive; / = no result given. In the library only some 2.4% were active in any assay of this set; here they are far more common.

SMILES	ANO1 activ	ANO1 block	CHT block	CHT allo act	CHT block conf	HEK293 MPD ctr
COc1ccc(CN2C(=O)[C@H]3Cc4c([nH]c5ccccc45)C(C)(C)N3C2=O)cc1	i	25*	i	i	/	/
Cc1ccc[n+](CC(=O)c2ccccc2)c1	/	i	i	i	/	/
CSc1ccc(CNCC(O)c2ccccc2)cc1 (stereo not given)	i	i	i	i	/	/
CC(Cc1nnc(SCC(=O)O)n1N)c1ccccc1 (stereo not given)	i	i	i	i	/	/
Cc1ccc(S(=O)(=O)N2CCc3ccccc3C2CC(=O)O)cc1 (stereo not given)	i	i	i	i	/	/
COc1ccc(Cl)c2sc(N(CCN(C)C)C(=O)c3ccc4c(c3)OCCO4)nc12	i	i	-9.8*	i	36%*	i
Cc1ccc[n+](CC(=O)c2ccc(Br)cc2)c1C	i	i	-9.7*	i	39%*	i
CCN(CC)C(=O)CSc1n[nH]c(=S)n1N	i	i	i	i	/	/
COc1cccc(NC(=O)Nc2nnc(CC(=O)NCc3ccccc3)s2)c1	-4.9*	i	i	i	/	/
Cc1ccc(S(=O)(=O)N2CCC(=O)N(CCOCc3ccc(F)cc3)CC2)cc1	i	i	-5.9*	i	54%*	i
Oc1c(Br)cc(Br)cc1C=Nc1cccnc1	i	i	-7.8*	i	62%*	i
O=C(O)c1cc(-c2cccnc2)nc2ccc(Br)cc12	i	i	i	i	/	/
CCOC(=O)C1CCN(C(=O)COc2cc(C)c(Br)cc2C)CC1	i	i	-6.5*	i	i	i
CCOC(=O)N1CCN(C(=O)C2CCCN(c3ncnc4c3nc3n4CCCCC3)C2)CC1 (stereo not given)	i	i	-9.3*	i	11%*	i
CCSc1nnc([C@H](Cc2ccccc2)NC(=O)OC(C)(C)C)o1	i	i	-7*	i	i	i
O=C(CSc1nnc2c3ccccc3c3ccccc3c2n1)Nc1ccccc1F	i	i	i	i	/	/
CCCCc1ccc(NC(=S)NCC2CCCO2)cc1 (stereo not given)	i	i	-11*	i	49%*	i
Cc1nn2c(N3CCN(CCO)CC3)c3c(nc2c1-c1ccccc1)CCCC3	i	i	-9*	i	31%*	i
O=C(NCCc1ccc2c(c1)OCCO2)c1cc(S(=O)(=O)N2CCCC2)ccc1Cl	i	/	/	/	/	/
CCc1nc2ccccc2n1CC(=O)N(C(C)CC)C1CCS(=O)(=O)C1 (stereo not given)	i	i	i	i	/	/
O=C(COC(=O)c1ccccn1)NCc1ccc(Cl)cc1Cl	i	/	/	/	/	/
CCC1CCCCN1C(=O)CCc1nnc(Cc2c[nH]c3ccccc23)o1 (stereo not given)	i	i	i	i	/	/
COc1ccc(-c2ncnc(C(F)(F)F)c2-c2csc(C)n2)c(O)c1	i	i	i	i	/	/
Cc1cc(C(=O)COC(=O)Cc2ccc(Cl)cc2)c(C)n1C	i	/	/	/	/	/
CCOC(=O)c1cnc2c(C(F)(F)F)cccc2c1N1CCN(C)CC1	i	i	-10*	i	30%*	3.3*
O=C(O)C[C@]1(C(=O)Nc2ccc(F)cc2)CC(/C=C/c2ccccc2)=NO1	i	i	i	i	/	/
CC(C)[C@H](NC(=O)N1CCn2c1nc1ccccc12)C(=O)NCC1CCCO1 (stereo not given in full)	i	i	i	i	/	/
Cc1ccc(NC(=O)CNC(=O)c2cccc(Cl)c2)nc1	i	i	-6.2*	i	26%*	i
